Among all 5,500 compounds or so, about 2,000 (36%) were called active. Another 18% or so got no clear call; they are omitted. No stated cut-off is given here; in the data, active means normalized growth mostly below about 0.91 (no sharp cut-off); inconclusive means no clear call, values can overlap the other calls; inactive means mostly above about 0.92. The list shows a part of the results.
Test: chemical genetic growth profiling, strain panel (AID 1159580);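 further: tested at 20 µM; growth read once vehicle control cultures reached saturation at 30 °C; 1 = growth at the plate median or of vehicle wells; lower values mean less growth of the strain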
Settings: growth OD

Measured: normalized growth

CC(=O)/C=C\[C@@H]1[C@@]2(C)CCCC(C)(C)C2CC[C@@]1(C)O (some centres not stated)
active: S. cerevisiae deletion strains, locus YLR418C, strain cdc73, active compounds read low 0.838
inactive: S. cerevisiae deletion strains, locus YJR075W, strain HOC1, active compounds read low 0.982 | S. cerevisiae deletion strains, locus YKL009W, strain mrt4, active compounds read low 0.97 | S. cerevisiae deletion strains, locus YKL068W, active compounds read low 0.984 | S. cerevisiae deletion strains, locus YKL085W, strain MDH1 (second series), active compounds read low 0.977 | S. cerevisiae deletion strains, locus YKL085W, strain MDH1, active compounds read low 0.977 | S. cerevisiae deletion strains, locus YKL160W, strain elf1, active compounds read low 0.963 | S. cerevisiae deletion strains, locus YKL190W, strain CNB1, active compounds read low 0.964 | S. cerevisiae deletion strains, locus YKR001C, strain vps1, active compounds read low 0.975 | S. cerevisiae deletion strains, locus YKR026C, strain gcn3, active compounds read low 0.979 | S. cerevisiae deletion strains, locus YKR091W, strain srl3, active compounds read low 0.975 | S. cerevisiae deletion strains, locus YLL001W, strain dnm1, active compounds read low 1.01 | S. cerevisiae deletion strains, locus YLL026W, active compounds read low 0.991 | S. cerevisiae deletion strains, locus YLL041C, strain sdh2, active compounds read low 0.968 | S. cerevisiae deletion strains, locus YLR027C, strain aat2, active compounds read low 0.982 | S. cerevisiae deletion strains, locus YLR039C, strain RIC1, active compounds read low 0.846 | S. cerevisiae deletion strains, locus YLR058C, strain SHM2, active compounds read low 0.958 | S. cerevisiae deletion strains, locus YLR102C, strain apc9, active compounds read low 0.973 | S. cerevisiae deletion strains, locus YLR113W, strain HOG1, active compounds read low 0.951 | S. cerevisiae deletion strains, locus YLR221C, strain rsa3, active compounds read low 1.01 | S. cerevisiae deletion strains, locus YLR258W, strain gsy2, active compounds read low 0.981 | S. cerevisiae deletion strains, locus YLR262C, strain YPT6 (second series), active compounds read low 0.939 | S. cerevisiae deletion strains, locus YLR262C, strain YPT6, active compounds read low 0.843 | S. cerevisiae deletion strains, locus YLR268W, strain sec22, active compounds read low 0.923 | S. cerevisiae deletion strains, locus YLR320W, strain mms22, active compounds read low 1.01 | S. cerevisiae deletion strains, locus YLR330W, strain CHS5, active compounds read low 0.974 | S. cerevisiae deletion strains, locus YLR342W, strain FKS1 (second series), active compounds read low 0.957 | S. cerevisiae deletion strains, locus YLR342W, strain FKS1, active compounds read low 0.968 | S. cerevisiae deletion strains, locus YLR357W, strain rsc2, active compounds read low 0.998 | S. cerevisiae deletion strains, locus YLR370C, strain arc18, active compounds read low 0.964 | S. cerevisiae deletion strains, locus YLR371W, strain rom2, active compounds read low 1 | S. cerevisiae deletion strains, locus YLR384C, strain iki3, active compounds read low 0.973 | S. cerevisiae deletion strains, locus YML016C, strain PPZ1, active compounds read low 0.964 | S. cerevisiae deletion strains, locus YML032C, strain rad52, active compounds read low 1.02 | S. cerevisiae deletion strains, locus YML120C, strain ndi1, active compounds read low 0.971 | S. cerevisiae deletion strains, locus YML124C, strain tub3, active compounds read low 0.979 | S. cerevisiae deletion strains, locus YMR058W, strain fet3, active compounds read low 0.968 | S. cerevisiae deletion strains, locus YMR078C, strain ctf18, active compounds read low 0.975 | S. cerevisiae deletion strains, locus YMR125W, strain sto1, active compounds read low 0.958 | S. cerevisiae deletion strains, locus YMR129W, active compounds read low 0.96 | S. cerevisiae deletion strains, locus YMR205C, strain PFK2, active compounds read low 0.926 | S. cerevisiae deletion strains, locus YMR223W, strain ubp8, active compounds read low 1.01 | S. cerevisiae deletion strains, locus YMR231W, strain pep5, active compounds read low 0.972 | S. cerevisiae deletion strains, locus YMR263W, strain SAP30, active compounds read low 0.947 | S. cerevisiae deletion strains, locus YMR307W, strain GAS1, active compounds read low 1.08 | S. cerevisiae deletion strains, locus YNL067W, strain RPL9B, active compounds read low 0.957 | S. cerevisiae deletion strains, locus YNL071W, strain lat1, active compounds read low 0.961 | S. cerevisiae deletion strains, locus YNL128W, strain TEP1, active compounds read low 0.927 | S. cerevisiae deletion strains, locus YNL153C, strain GIM3, active compounds read low 0.951 | S. cerevisiae deletion strains, locus YNL183C, strain NPR1, active compounds read low 0.947 | S. cerevisiae deletion strains, locus YNL209W, strain ssb2, active compounds read low 0.986 | S. cerevisiae deletion strains, locus YNL233W, strain BNI4, active compounds read low 0.942 | S. cerevisiae deletion strains, locus YNL248C, strain rpa49, active compounds read low 0.952 | S. cerevisiae deletion strains, locus YNL250W, strain rad50, active compounds read low 0.99 | S. cerevisiae deletion strains, locus YNL271C, strain bni1, active compounds read low 0.991 | S. cerevisiae deletion strains, locus YNL298W, strain CLA4, active compounds read low 0.984 | S. cerevisiae deletion strains, locus YNL307C, strain MCK1, active compounds read low 0.948 | S. cerevisiae deletion strains, locus YNL322C, strain KRE1 (second series), active compounds read low 0.989 | S. cerevisiae deletion strains, locus YNL322C, strain KRE1, active compounds read low 0.965 | S. cerevisiae deletion strains, locus YNR049C, strain mso1, active compounds read low 0.98 | S. cerevisiae deletion strains, locus YNR052C, strain pop2, active compounds read low 0.98 | S. cerevisiae deletion strains, locus YOL006C, strain TOP1, active compounds read low 0.867 | S. cerevisiae deletion strains, locus YOL012C, strain htz1 0.968 | S. cerevisiae deletion strains, locus YOL147C, strain pex11, active compounds read low 0.987 | S. cerevisiae deletion strains, locus YOR001W, strain rrp6, active compounds read low 0.95 | S. cerevisiae deletion strains, locus YOR061W, strain CKA2, active compounds read low 0.944 | S. cerevisiae deletion strains, locus YOR069W, strain VPS5, active compounds read low 0.977 | S. cerevisiae deletion strains, locus YOR070C, strain gyp1, active compounds read low 0.968 | S. cerevisiae deletion strains, locus YOR080W, strain dia2, active compounds read low 0.978 | S. cerevisiae deletion strains, locus YOR083W, strain WHI5, active compounds read low 1.03 | S. cerevisiae deletion strains, locus YOR106W, strain vam3, active compounds read low 0.982 | S. cerevisiae deletion strains, locus YOR136W, strain idh2, active compounds read low 0.996 | S. cerevisiae deletion strains, locus YOR144C, strain elg1, active compounds read low 0.97 | S. cerevisiae deletion strains, locus YOR184W, strain ser1, active compounds read low 0.993 | S. cerevisiae deletion strains, locus YOR231W, strain MKK1, active compounds read low 0.964 | S. cerevisiae deletion strains, locus YOR265W, strain rbl2, active compounds read low 0.979 | S. cerevisiae deletion strains, locus YOR270C, strain vph1, active compounds read low 0.909 | S. cerevisiae deletion strains, locus YOR290C, strain snf2, active compounds read low 0.974 | S. cerevisiae deletion strains, locus YOR316C, strain cot1, active compounds read low 0.977 | S. cerevisiae deletion strains, locus YPL051W, strain arl3, active compounds read low 0.986 | S. cerevisiae deletion strains, locus YPL055C, strain LGE1, active compounds read low 0.866 | S. cerevisiae deletion strains, locus YPL078C, strain atp4, active compounds read low 0.97 | S. cerevisiae deletion strains, locus YPL106C, strain sse1, active compounds read low 1.02 | S. cerevisiae deletion strains, locus YPL240C, strain hsp82, active compounds read low 0.98 | S. cerevisiae deletion strains, locus YPL241C, strain CIN2, active compounds read low 0.968 | S. cerevisiae deletion strains, locus YPL256C, strain CLN2, active compounds read low 0.979 | S. cerevisiae deletion strains, locus YPR119W, strain clb2, active compounds read low 0.985 | S. cerevisiae deletion strains, locus YPR141C, strain kar3, active compounds read low 0.975 | S. cerevisiae deletion strains, locus YPR163C, strain tif3, active compounds read low 0.973 | S. cerevisiae deletion strains, locus YPR167C, strain met16, active compounds read low 0.971 | S. cerevisiae deletion strains, strain wtn01, active compounds read low 0.94 | S. cerevisiae strains, strain wild type, active compounds read low 0.967
